Compounds with a hit are over-represented: about 28% of the library has one in this group of screens.
CYP2C9 inh – blocks human cytochrome P450 2C9 | P11712 | CYP2C9 Supersomes, luciferin-H conversion, luminescence | inhibition, % at 5 µM | 96,000 tested, 20% active | AID 777;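 active means blocking of liver enzyme CYP2C9 beyond about 50% at 5 µM, limit read from the data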
PLK1 inh – blocks human PLK1 kinase activity. P53350. recombinant PLK1 kinase, TR-FRET peptide phosphorylation. inhibition, % at 10 µM. 97,000 tested, 0.53% active;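 active means inhibition of 50% or more in the single-concentration screen; inactive means inhibition below 50%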;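 further: 0% = DMSO max control and 100% = H-89 dihydrochloride min control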
Target sequence (P53350 whole entry, looked up): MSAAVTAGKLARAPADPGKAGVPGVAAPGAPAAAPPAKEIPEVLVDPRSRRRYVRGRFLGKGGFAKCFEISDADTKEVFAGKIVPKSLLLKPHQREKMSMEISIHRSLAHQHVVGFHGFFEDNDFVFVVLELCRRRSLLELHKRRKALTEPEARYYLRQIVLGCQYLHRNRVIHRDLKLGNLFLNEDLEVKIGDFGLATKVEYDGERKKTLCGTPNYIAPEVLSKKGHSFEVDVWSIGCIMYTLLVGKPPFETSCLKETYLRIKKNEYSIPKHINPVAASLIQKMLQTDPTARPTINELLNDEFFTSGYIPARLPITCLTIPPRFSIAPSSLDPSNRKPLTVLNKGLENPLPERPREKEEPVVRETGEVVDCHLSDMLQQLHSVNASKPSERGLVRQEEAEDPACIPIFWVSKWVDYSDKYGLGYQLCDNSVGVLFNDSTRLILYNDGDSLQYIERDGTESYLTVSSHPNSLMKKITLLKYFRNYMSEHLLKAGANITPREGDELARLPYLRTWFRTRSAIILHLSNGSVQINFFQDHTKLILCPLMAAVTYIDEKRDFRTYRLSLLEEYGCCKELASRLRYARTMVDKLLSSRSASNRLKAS
CYP2C9 activ – activators of human CYP2C9; P11712; recombinant CYP2C9, luciferin-H conversion, luminescence; active compounds read high; factor 1 = untreated enzyme, 0 = blocked; activation factor at 5 µM; 96,000 tested, 1.4% active; AID 1024;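 active means activation factor of 2 or more for CYP2C9 at a 5 µM dose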;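 further: 0 = sulfaphenazole-blocked wells and 1 = vehicle-only wells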
CYP2C19 inhib – blocks human cytochrome P450 2C19; P33261; 96,000 tested, 21% active; CYP2C19 Supersomes, luciferin-H EGE luminescence, 30 min; AID 778; inhibition, % at 5 µM;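 active means CYP2C19 inhibition above a set limit at 5 µM in the primary screen, cut at about 50% in these data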;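 further: plate controls were negative control wells for no effect and 2.5 mM tranylcypromine positive control for full effect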
CYP2C19 activ – activators of human cytochrome P450 2C19. P33261. recombinant CYP2C19, luciferin-H EGE luminescence; active compounds read high; 0 = fully inhibited enzyme, 1 = untreated enzyme. activation factor at 5 µM. 96,000 tested, under 10 active. AID 1025;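 active means activation factor of at least 2 at 5 µM in the primary screen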;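 further: 0 = wells with 2.5 mM tranylcypromine and 1 = vehicle-only wells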
Plk1 PBD FP – blocks phosphopeptide binding to human Plk1 polo box domain. P53350. 97,000 tested, 0.13% active. inhibition, %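 (tested at about 20 µM)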. AID 693. Plk1 PBD phosphopeptide binding, fluorescence polarization; in the data active means inhibition above about 34%, passing the limit was not always enough
Numbers without * were called inactive; . = no result given.

SMILES | CYP2C9 inh | PLK1 inh | CYP2C9 activ | CYP2C19 inhib | CYP2C19 activ | Plk1 PBD FP
Cc1onc(-c2c(F)cccc2Cl)c1C(=O)N1CCN(S(C)(=O)=O)CC1 | -22 | -9 | 1.2 | -1 | 1 | -15
CC1CN(c2ccc(Oc3ccccc3)cc2)c2nc3c(c(=O)[nH]c(=O)n3C)n2C1 (stereo not drawn) | 9 | -11 | 0.9 | -5 | 1 | 5
Oc1ccccc1-c1nc(NCc2ccco2)c2ccccc2n1 | -11 | 1 | 1.1 | -16 | 1.2 | 7
Cc1ccc(NC(=O)C(=O)c2c(-c3ccccc3)cc3ccccn23)cc1S(=O)(=O)N1CCOCC1 | -18 | -12 | 1.2 | 88* | 0.1 | -12
Cc1cc(C)cc(CC2CC(=O)N(c3ccc4c(c3)OCCO4)C2=O)c1 (stereo not drawn) | -15 | -11 | 1.1 | 4 | 1 | -15
CSc1nnc(-c2sc3cc(C(F)(F)F)cnc3c2-c2ccccc2)n1C | 71* | -11 | 0.3 | 25 | 0.7 | 9
COc1ccc(NS(=O)(=O)c2ccc(OC)c(N(C)S(=O)(=O)c3ccc(Cl)cc3)c2)cc1 | 61* | -19 | 0.4 | 33 | 0.7 | -3
COc1ccccc1NC(=S)NC(=O)c1ccc(-c2ccc(Cl)cc2)o1 | -54 | -8 | 1.5 | 8 | 0.9 | -24
O=C(CC1=NC2(CCCC2)Cc2ccccc21)N1CCOCC1 | 19 | -5 | 0.8 | 18 | 0.8 | -16
Cc1cc(C(=O)COC(=O)c2csc3c2CCCC3)c(C)n1C | -37 | -6 | 1.4 | -8 | 1.1 | 20
CCN(CC)C(=O)C1CCCN(Cc2ccccc2C(F)(F)F)C1 (stereo not drawn) | 21 | . | 0.8 | 58* | 0.4 | .
c1ccc(-c2csc(-n3cnnn3)n2)cc1 | 12 | -11 | 0.9 | 62* | 0.4 | -10
C=CCOc1nc2c(c(=O)n(C)c(=O)n2C)n1Cc1c(Cl)cccc1Cl | 44 | -9 | 0.6 | 62* | 0.4 | 6
Clc1cc(Sc2ccc(Br)cc2)nnc1-c1ccccc1 | 68* | -8 | 0.3 | 54* | 0.5 | 1
CCC(Sc1nc2ccccc2c2nc3ccccc3n12)C(=O)NCc1ccco1 (stereo not drawn) | 78* | -6 | 0.2 | 6 | 0.9 | -6
CCOC(=O)c1cccc(NC(=O)c2cccnc2)c1 | 12 | . | 0.9 | 14 | 0.9 | .
CC(C)CC(=O)NC1(C(F)(F)F)C(=O)Nc2c1c(=O)n(C)c(=O)n2C (stereo not drawn) | -1 | -3 | 1 | -8 | 1.1 | -18
CCn1c(SCC(=O)O)nnc1C1CCCCC1 | 9 | -16 | 0.9 | 5 | 0.9 | 9
CSc1ccc(CNC2CC2)cc1 | -18 | 0 | 1.2 | 35 | 0.6 | -29
COc1cccc(CNC(=O)Cn2nc(-c3ccc(Cl)cc3)ccc2=O)c1 | 77* | -1 | 0.2 | 55* | 0.5 | -10
COC(=O)c1coc(-c2ccc(C)cc2)c1C(=O)OC | 59* | -18 | 0.4 | 79* | 0.2 | 7
CN(C)CCCNC(=O)CCC1CCCCC1 | -17 | -3 | 1.2 | -14 | 1.1 | 19
O=S(=O)(c1cccs1)N1CCN(CC(O)COc2cc(Cl)ccc2Cl)CC1 (stereo not drawn) | 35 | -7 | 0.7 | 46 | 0.5 | 18
CC(NC(=O)C1CCCN(S(=O)(=O)c2cccc3nonc23)C1)c1ccccc1 (stereo not drawn) | 53* | -12 | 0.5 | 37 | 0.6 | -16
CCN(CC)S(=O)(=O)c1ccc(-c2nnc3sc4cccc(C)c4n23)cc1 | 78* | -4 | 0.2 | 72* | 0.3 | -6
SMILES | CYP2C9 inh | PLK1 inh | CYP2C9 activ | CYP2C19 inhib | CYP2C19 activ | Plk1 PBD FP
Cc1ccc(S(=O)(=O)NNc2nc3ccccc3nc2C(F)(F)F)cc1 | 50* | 0 | 0.5 | 67* | 0.3 | 14
O=C(CSCc1cccc(CSCC(=O)Nc2ccc3ccccc3c2)n1)Nc1ccc2ccccc2c1 | 99* | -11 | 0 | 81* | 0.2 | -6
Cc1c(C#N)c2ccccc2n1CC(=O)O | . | 2 | . | . | . | 15
CCOC(=O)c1c(-c2ccc(OC)cc2)csc1NC(=O)CNCc1ccco1 | 70* | -5 | 0.3 | 53* | 0.5 | -23
CCN1CCCC1CNC(=O)c1c(O)c2c([nH]c1=O)CCCC2 (stereo not drawn) | -26 | -17 | 1.3 | -10 | 1.1 | 6
Cc1nnc2n(-c3ccccc3)c(=O)c3c4c(sc3n12)COC(C(C)C)C4 (stereo not drawn) | 16 | -6 | 0.8 | 8 | 0.9 | -6
CC(=O)c1cn(CC(=O)NCc2ccc3c(c2)OCO3)c2ccccc12 | . | -4 | . | . | . | -3
CC(C)c1[nH]nc2c1C(c1ccc(OC(=O)c3ccco3)cc1)C(C#N)=C(N)O2 (stereo not drawn) | 73* | -5 | 0.3 | 74* | 0.3 | 1
CCOC(=O)C1=C(CS(=O)(=O)c2ccccc2)NC(=O)NC1c1ccccc1OCC (stereo not drawn) | 17 | -11 | 0.8 | 30 | 0.7 | 5
Cc1ccc2[nH]c(=O)c(C(c3nnnn3C3CCCC3)N(Cc3cccnc3)Cc3ccco3)cc2c1 (stereo not drawn) | 45 | -5 | 0.5 | 21 | 0.8 | -2
c1ccc2c(-c3nc(-c4ccncc4)no3)cccc2c1 | 23 | -11 | 0.8 | 89* | 0.1 | -19
CCN(CC)c1ccc(CC(=O)NC(C)Cc2ccccc2)cc1 (stereo not drawn) | 60* | -6 | 0.4 | 82* | 0.2 | -2
Cc1cccc(C(CC(=O)N2CCCC2)c2ccccc2)c1O (stereo not drawn) | 73* | 2 | 0.3 | 84* | 0.2 | 24
CCN1CCN(CC(=O)NC2CCCCC2)C(=O)C1=O | . | -2 | . | . | . | -13
Cc1[nH]nc2c1C(c1ccc(OC(=O)c3ccco3)cc1)C(C#N)=C(N)O2 (stereo not drawn) | 58* | 31 | 0.4 | 44 | 0.6 | 13
COc1cccc(C2c3c(oc4cc(C)c(C)cc4c3=O)C(=O)N2CCCN(C)C)c1 (stereo not drawn) | 35 | -1 | 0.7 | 8 | 0.9 | 9
CCOC(=O)Cc1csc(NC(=O)CSc2nc3sc(C(=O)O)c(C)c3c(=O)[nH]2)n1 | 84* | 16 | 0.2 | 11 | 0.9 | 7
Cc1nc(NC(=O)c2ccccc2)sc1-c1csc(Nc2ccc(F)cc2)n1 | -87 | -11 | 1.9 | 78* | 0.2 | 2
CC(C)=CC(=O)Nc1nnc(-c2cccnc2)s1 | 10 | -8 | 0.9 | 87* | 0.1 | 24
COc1ccc(NC(=O)CCC2COc3ccccc3O2)c(OC)c1 (stereo not drawn) | 26 | -10 | 0.7 | 83* | 0.2 | 1
Cc1cccc(CS(=O)(=O)Cc2ccc(C(=O)NCc3cccnc3)o2)c1 | -14 | . | 1.1 | 82* | 0.2 | .
Cc1cccc(C)c1NC(=O)CSc1nnc(-c2ccncc2)n1Cc1ccco1 | 67* | -5 | 0.3 | 73* | 0.3 | -8
O=C(Cn1nnc(-c2cccs2)n1)N1c2ccccc2Sc2ccc(C(F)(F)F)cc21 | . | 9 | . | . | . | -9
